Among all 39,000 compounds or so, about 3,300 (8.5%) were called active. The sample as a whole holds a higher share of actives than the screen did.
tested on: HepG2; test: cytotoxicity call (relative viability < 0.9); settings: 10 µM

| Compound | cytotoxicity call |
| --- | --- |
| C[C@@H]1CN([C@@H](C)CO)C(=O)Cc2cc(NC(=O)CCCCCC(=O)Nc3ccccc3N)ccc2O[C@@H]1CN(C)CC1CCCCC1 | active |
| O=C(C[C@@H]1CC[C@H]2[C@@H](COC[C@@H](O)CN2S(=O)(=O)c2ccccc2)O1)N1CCc2ccccc2C1 | inactive |
| C[C@@H]1CN([C@@H](C)CO)C(=O)c2cccc(NC(=O)c3cnccn3)c2O[C@H]1CN(C)Cc1ccc(C(=O)O)cc1 | inactive |
| O=C(C[C@H]1C[C@H]2c3cc(NS(=O)(=O)c4ccc(F)cc4)ccc3O[C@H]2[C@@H](CO)O1)NCCN1CCCCC1 | inactive |
| O=C(NCCCO)C(=O)NC[C@H]1COc2ccccc2O1 | inactive |
| C[C@H](CO)N1C[C@H](C)[C@H](CN(C)C(=O)NC2CCCCC2)OCCCC[C@H](C)Oc2ccc(NC(=O)Nc3ccc(F)cc3)cc2C1=O | inactive |
| CC1Cc2ccccc2N1NC(=O)c1ccc(Cl)c(S(N)(=O)=O)c1 (stereo not given) | inactive |
| Cc1cc(C(=O)Nc2cccc3c2O[C@H](CN(C)Cc2ccncc2)[C@@H](C)CN([C@H](C)CO)C3=O)n(C)n1 | inactive |
| C[C@@H]1CCCCO[C@@H](CN(C)Cc2ccc3c(c2)OCO3)[C@@H](C)CN([C@@H](C)CO)C(=O)c2cc(NC(=O)Nc3ccc(F)cc3)ccc2O1 | inactive |
| C[C@H](CO)N1C[C@H](C)[C@H](CN(C)C(=O)c2cccnc2)Oc2ncc(-c3ccc(C(=O)N(C)C)cc3)cc2C1=O | inactive |
| CCC=CCC1=C(C)CCC1=O | inactive |
| Cc1noc(C)c1S(=O)(=O)Nc1ccc2c(c1)C(=O)N([C@H](C)CO)C[C@H](C)[C@H](CN(C)S(=O)(=O)c1ccccc1)O2 | inactive |
| C[C@@H]1CN([C@H](C)CO)C(=O)Cc2cc(NC(=O)Cc3cn(C)c4ccccc34)ccc2O[C@@H]1CN(C)CC1CCCCC1 | inactive |
| Cc1noc(C)c1S(=O)(=O)N(C)C[C@@H]1OCCCC[C@@H](C)Oc2ccc(NC(=O)Nc3cccc4ccccc34)cc2C(=O)N([C@H](C)CO)C[C@@H]1C | inactive |
| CC(C)N1C[C@H](C)[C@@H](CN(C)Cc2ccc(Oc3ccccc3)cc2)Oc2c(cccc2-c2nn[nH]n2)C1=O | inactive |
| COc1cccc(S(=O)(=O)N(C)C[C@@H]2Oc3ncc(-c4cccc(C(=O)N(C)C)c4)cc3C(=O)N([C@@H](C)CO)C[C@H]2C)c1 | inactive |
| C[C@@H]1CN([C@@H](C)CO)C(=O)c2cc(NC(=O)Nc3ccc(C(F)(F)F)cc3)ccc2O[C@@H](C)CCCCO[C@@H]1CN(C)C(=O)C1CCCCC1 | inactive |
| CCCCCCCCCCCCCCCC[N+](C)(C)Cc1ccccc1.[Cl-] | active |
| C[C@@H]1CN([C@@H](C)CO)C(=O)c2cccc(NC(=O)c3cnccn3)c2O[C@@H]1CN(C)Cc1ccncc1 | inactive |
| COc1ccc(CN(C)C[C@H]2OCCCC[C@H](C)Oc3ccc(NS(=O)(=O)c4ccc(C)cc4)cc3C(=O)N([C@H](C)CO)C[C@H]2C)cc1 | inactive |
| Cc1ccc2nc(SCc3c(C)c(C)cc(C)c3C)[nH]c2c1 | inactive |
| COCC(=O)Nc1ccc2c(c1)OC[C@H](C)N(Cc1cccc(F)c1)C[C@@H](C)[C@@H](OC)CN(C)C2=O | inactive |

| Compound | cytotoxicity call |
| --- | --- |
| C[C@H]1CN([C@@H](C)CO)C(=O)c2c(c3ccccc3n2C)-c2ccccc2CO[C@@H]1CN(C)C(=O)c1ccc(F)cc1 | inactive |
| C[C@@H]1CN([C@@H](C)CO)C(=O)c2cc(NC(=O)CCCN(C)C)ccc2O[C@@H]1CN(C)S(=O)(=O)c1ccc(F)cc1 | inactive |
| COCC(=O)N1C[C@H](C)[C@@H](OC)CN(C)C(=O)c2ccc(NC(=O)c3ccc(OC)cc3)cc2OC[C@H]1C | inactive |
| Cc1ccc(S(=O)(=O)Nc2ccc3c(c2)C(=O)N([C@H](C)CO)C[C@H](C)[C@H](CN(C)CC2CCCCC2)OCCCC[C@@H](C)O3)cc1 | inactive |
| [O-][NH2+][O-] | inactive |
| O=C1c2cccc(O)c2C(=O)c2c(O)cccc21 | active |
| C[C@@H]1CN([C@@H](C)CO)C(=O)c2cc(NC(=O)Nc3ccc4c(c3)OCO4)ccc2O[C@H]1CN(C)Cc1ccc(Oc2ccccc2)cc1 | inactive |
| c1n[nH]cc1-c1cn[nH]c1 | inactive |
| COc1ccc(S(=O)(=O)Nc2ccc3c(c2)C(=O)N([C@@H](C)CO)C[C@H](C)[C@@H](CN(C)C(=O)Nc2ccc(F)cc2)OCCCC[C@@H](C)O3)cc1 | active |
| C[C@H]1CCCCO[C@@H](CN(C)CC2CCCCC2)[C@@H](C)CN([C@@H](C)CO)C(=O)c2cc(NS(=O)(=O)c3ccc(F)cc3)ccc2O1 | inactive |
| CC12CCC(O)CC1=CCC1C2CCC2(C)C(c3cccnc3)=CCC12 (stereo not given) | inactive |
| C[C@H](CO)N1C[C@H](C)[C@H](CN(C)S(C)(=O)=O)Oc2ccc(NC(=O)Nc3ccc(C(F)(F)F)cc3)cc2CC1=O | inactive |
| CN1CCN(C(=O)C[C@H]2CC[C@H]3[C@@H](COC[C@@H](O)CN3C(=O)C3CCCC3)O2)CC1 | inactive |
| Cc1ccc(S(=O)(=O)N(C)C[C@H]2Oc3ncc(C#CCC(C)C)cc3C(=O)N([C@H](C)CO)C[C@@H]2C)cc1 | inactive |
| CC(=O)On1cc(F)c(=O)[nH]c1=O | active |
| Cc1noc(C)c1NC(=O)Nc1ccc2c(c1)CC(=O)N([C@@H](C)CO)C[C@H](C)[C@@H](CN(C)Cc1ccc(C(=O)Nc3ccccc3N)cc1)O2 | inactive |
| Cc1ccc(-c2ccc3c(c2)O[C@@H](CN(C)C(=O)Nc2ccc(C(F)(F)F)cc2)[C@@H](C)CN([C@H](C)CO)S3(=O)=O)cc1 | active |
| C=CC[C@@H](CC(=O)NCCO)C(=O)NC[C@H](OC(=O)[C@H](CC=C)CC(=O)OC(C)(C)C)c1ccccc1 | inactive |
| COc1ccc(S(=O)(=O)Nc2ccc3c(c2)C(=O)N([C@H](C)CO)C[C@H](C)[C@@H](CN(C)C(=O)c2ccccc2)OCCCC[C@@H](C)O3)cc1 | inactive |
| O=C(O[C@@H]1O[C@@H]2COC(=O)c3cc(Oc4c(C(=O)O)cc(O)c(O)c4O)c(O)c(O)c3-c3c(cc(O)c(O)c3O)C(=O)O[C@H]2[C@H](OC(=O)c2cc(O)c(O)c(O)c2)[C@H]1OC(=O)c1cc(O)c(O)c(O)c1)c1cc(O)c(O)c(O)c1 | inactive |
| C[C@@H]1CN([C@H](C)CO)C(=O)c2cc(NC(=O)C3CCCCC3)ccc2O[C@H]1CN(C)Cc1ccc(-c2ccccc2)cc1 | inactive |
| CN(C)CCCN1c2ccccc2CCc2ccccc21.Cl | active |

| Compound | cytotoxicity call |
| --- | --- |
| O=C(NCc1nc2ccccc2[nH]1)C1=C[C@@H](c2ccc(C(F)(F)F)cc2)C[C@@H](OCc2ccc(CO)cc2)O1 | inactive |
| C[C@H](CO)N1C[C@H](C)[C@H](CN(C)Cc2ccc(C(F)(F)F)cc2)OCCCC[C@H](C)Oc2ccc(NC(=O)Nc3ccccc3)cc2C1=O | active |
| COc1ccc(NC(=O)N(C)C[C@@H]2OCCCC[C@@H](C)Oc3ccc(NS(=O)(=O)c4ccc(C)cc4)cc3C(=O)N([C@H](C)CO)C[C@@H]2C)cc1 | inactive |
| COc1cccc(C(=O)Nc2ccc3c(c2)C(=O)N(C)[C@@H]2CC[C@H](CC(=O)NCC(F)(F)F)O[C@@H]2CO3)c1 | active |
| Cc1ccc(S(=O)(=O)Nc2ccc3c(c2)C(=O)N([C@H](C)CO)C[C@H](C)[C@@H](CN(C)S(=O)(=O)c2ccc(Cl)cc2)OCCCC[C@@H](C)O3)cc1 | active |
| C[C@H]1CCCCO[C@H](CN(C)Cc2ccc(Cl)c(Cl)c2)[C@@H](C)CN([C@@H](C)CO)C(=O)c2cc(NC(=O)Nc3ccc(C(F)(F)F)cc3)ccc2O1 | inactive |
| O=C(C[C@H]1C=C[C@@H](NC(=O)c2cccnc2)[C@@H](CO)O1)NCCN1CCCCC1 | inactive |
| Cc1noc(C)c1NC(=O)Nc1ccc2c(c1)CC(=O)N([C@H](C)CO)C[C@@H](C)[C@@H](CN(C)Cc1ccc(-c3ccccc3)cc1)O2 | inactive |
| C[C@H](CO)N1C[C@H](C)[C@@H](CN(C)C(=O)Nc2ccccc2C(F)(F)F)OCc2ccccc2-c2ccccc2C1=O | inactive |
| C[C@H]1CN([C@@H](C)CO)C(=O)c2cccc(NS(=O)(=O)c3ccc(F)cc3)c2O[C@@H]1CN(C)Cc1ccc(Oc2ccccc2)cc1 | inactive |
| C[C@H]1CN([C@@H](C)CO)C(=O)c2cc(NS(C)(=O)=O)ccc2O[C@H]1CN(C)Cc1ccc(C(=O)Nc2ccccc2N)cc1 | inactive |
| COc1ccc(S(=O)(=O)Nc2ccc3c(c2)C(=O)N([C@@H](C)CO)C[C@@H](C)[C@@H](CN(C)C(=O)Nc2ccc4c(c2)OCO4)OCCCC[C@@H](C)O3)cc1 | active |
| CCOC(=O)c1c(CN2CCN(CCOCCO)CC2)n(-c2ccccc2)c2cc(Br)c(O)cc12 | active |
| C[C@H]1CN([C@@H](C)CO)C(=O)Cc2cc(NC(=O)Nc3ccc(F)cc3)ccc2O[C@@H]1CN(C)C(=O)Nc1ccc(C(F)(F)F)cc1 | inactive |
| O=c1nc(NCc2cccnc2)cn[nH]1 | inactive |
| O=C(C[C@H]1CC[C@H]2[C@@H](COC[C@@H](O)CN2Cc2cc(F)ccc2F)O1)N[C@@H]1CCN(Cc2ccccc2)C1 | inactive |
| CC(C)(C)OC(=O)CC[C@]12N=C(c3ccc(OCCCO)cc3)O[C@H]1c1ccccc1CN(C(=O)c1ccccc1)C2=O | inactive |
| CCCCCCNC(=O)n1cc(F)c(=O)[nH]c1=O | active |
| COc1ccc(S(=O)(=O)N(C)C[C@@H]2OCCCC[C@H](C)Oc3ccc(NC(=O)NC4CCCCC4)cc3C(=O)N([C@H](C)CO)C[C@@H]2C)cc1 | inactive |
| Cc1ccc(S(=O)(=O)N(C)C[C@H]2OCCCC[C@@H](C)Oc3ccc(NC(=O)Nc4c(C)noc4C)cc3C(=O)N([C@H](C)CO)C[C@@H]2C)cc1 | inactive |
